# Records with an inconclusive call do not appear. Where a call stands in place of a potency, no number is given. Activity calls are given as the source filed them. Calls come from the whole dose curve; as a rule, active = well fitted inhibition curve with a large enough effect; inconclusive = small, poorly fitted or top-dose-only effect, or effect the other way; inactive = flat fitted curve, though single readings scatter.
# Test: qHTS for Inhibitors of Plasmodium falciparum (GB4) proliferation (AID 504315); note: nearly all actives have a fitted effect of over 50% in size
# Details: P. falciparum GB4 in erythrocytes, SYBR Green DNA, 72 h; series mostly up to 6.7 µM
# Method in brief: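 Erythrocytes infected with P. falciparum line (0.3% parasitemia, 2.5% hematocrit final) incubated with compounds 72 h at 37 °C, 5% CO2; SYBR Green lysis buffer added, fluorescence read next day. Normalized to 0.29 uM artemisinin and DMSO.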
# Potency is the fitted concentration of half-maximal effect.
row,Compound,Potency
1,COC(=O)C1=C(C)N(Cc2ccccc2)C(=NCCc2ccccn2)NC1c1cccc(C(F)(F)F)c1 (centres undefined),0.601 µM (active)
2,CC(=O)C1=C(C)N(Cc2ccco2)C(=O)NC1c1ccccc1 (centres undefined),inactive
3,CC(=O)C1=CN(CCc2c[nH]c3ccccc23)C(=O)NC1c1ccccc1 (centres undefined),inactive
4,CCN1C(=NCc2ccc(OC)cc2)N[C@@H](CCc2ccccc2)[C@H](C(=O)NCc2ccc(OC)cc2)[C@H]1C,inactive
5,C[C@@H]1CC[C@H]2C(=O)N(Cc3cccc([N+](=O)[O-])c3)C[C@@H](O)CN2[C@@H]1c1ccc(Br)cc1,inactive
6,C=C(C(C)=O)C(O)c1ccc(C(F)(F)F)cc1 (centres undefined),inactive
7,COC(=O)[C@H]1[C@@H](c2ccccc2)NC(=O)N(CCc2cc(OC)c(OC)c(OC)c2)[C@@H]1C,inactive
8,CC(C)OC(=O)[C@@H]1CC[C@H](C)[C@@H](CCC[C@@H]2CC=C[C@H](CC#N)O2)O1,inactive
9,COc1ccc2c(c1)[C@H](C=Cc1ccccc1)[C@@H]([C@H](O)CO)O2,inactive
10,COCCN1C(=O)CC[C@@]23C1=NC(C(=O)OC)=C(C(=O)OC)[C@@H]2N(CC=C(C)C)c1ccccc13,inactive
11,CON(C)C(=O)c1nnc2c3ccccc3n(S(=O)(=O)c3ccc(C)cc3)c2n1,inactive
12,CCOC(=O)C(C)=NNC(C)=O,inactive
13,COc1ccc2c(c1)[C@@]1(OCCC=C[C@@H]1C)C(=O)N2Cc1ccc(Br)cc1,inactive
14,CCCCCCCc1cc2ccccc2c2c(C=O)c(CCCC)c(C(=O)OC)n12,inactive
15,CC(CCN1CCc2nc(-c3ccccc3)c(-c3ccccc3)cc2C1)=NOC[C@@H](O)COCc1ccco1,inactive
16,C=C(C(C)=O)C(O)c1ccccc1 (centres undefined),inactive
17,CC(CCC(=O)OC[C@H]1O[C@H](C#Cc2ccccc2)C=C[C@H]1Oc1ccc(C)cc1)=NO[C@H](C)c1cn([C@H](CO)Cc2ccccc2)nn1,inactive
18,O=C(C=NO)NCCCCNC(=O)C=NO,inactive
19,COC[C@@H](OC(C)=O)[C@H]1OCc2ccccc2[C@@H]1C=Cc1ccccc1,inactive
20,CCN1C(=NCCc2cccnc2)N[C@H](CCc2ccccc2)[C@H](C(=O)OC)[C@H]1C,inactive

row,Compound,Potency
1,CCCCc1nc2c(c3c1C[C@H](C)OC3)CN(C(=O)Cc1cccs1)CC2,inactive
2,CC(CCN1CCCCc2nc(C)c(C)cc21)=NO[C@H](C)c1cn([C@H](CO)Cc2ccccc2)nn1,inactive
3,CC(C)[C@@H](OCc1ccccc1)[C@H](C)C=NOC[C@@H](C)[C@H](OCc1ccccc1)C(C)C,inactive
4,CCOC(=O)CN1C(=O)NC(c2ccc(Br)cc2)C(C(=O)OC)=C1C (centres undefined),inactive
5,COC(=O)CC=C1c2ccc(F)cc2[C@@H](OC)[C@@H]1C,inactive
6,CC(=O)OC[C@H]1O[C@H](CCON=C(C)CCN2CCCCc3nc(C)c(C)cc32)C=C[C@H]1OC(C)=O,inactive
7,COC[C@@H](O)[C@H]1OCc2ccccc2[C@H]1C=Cc1ccccc1,inactive
8,COC(=O)C1=C(C(=O)OC)[C@@H]2N(C)c3ccccc3[C@@]23CCC(=O)N(CCCOC(C)C)C3=N1,inactive
9,C#CCN1C(=O)[C@@]2(CC(C)=CC[C@@H](C)O2)c2ccccc21,inactive
10,COc1ccc(-c2ccc3c(n2)CCCN3CC(O)CN2CCCc3nc(C)c(C)cc32)cc1 (centres undefined),inactive
11,C=CCOC(=O)N[C@H](c1ccc2ccccc2c1)[C@H](C)C=CCC(=O)OC,inactive
12,COC(=O)[C@@]1(C=C[C@@H](C)[C@H](OC)c2ccccc2Br)[C@@H]2OCCC[C@@H]21,inactive
13,C=CCN1c2ccccc2[C@]23CCC(=O)N(Cc4ccco4)C2=NC(C(=O)OC)=C(C(=O)OC)[C@H]13,inactive
14,COc1ccc(C(=O)CC(=O)c2c(O)cc(OC)cc2OC)cc1,inactive
15,COC(=O)CCC(=O)OC1(C)C(=O)C=C2C=C(C3CC3)N(Cc3ccco3)C=C2C1=O (centres undefined),inactive
16,C#CCN1C(=O)CC[C@@]23C1=NC(C(=O)OC)=C(C(=O)OC)[C@@H]2N(CC=C(C)C)c1ccccc13,inactive
17,CCCCCCCC1=Cc2ccc(F)cc2C(C(C(C)=O)C(=O)OC)N1C(=O)OC (centres undefined),inactive
18,COC1=C[C@H](C(=O)NCc2ccc(OC)cc2)C(C)C(c2ccccc2)CC1=O (some centres undefined),inactive
19,CCN1C(=O)NC(CCc2ccccc2)C(C(C)=O)=C1C (centres undefined),inactive
